# According to PubChem BioAssay:
# Records with an inconclusive call do not appear. Active and inactive are the calls of the source.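 How the source made its calls, unless noted: active means inhibition over a set limit, the all-compound mean plus 3 SD, in both replicate runs; inconclusive means over that limit in just one replicate run; inactive means at or under that limit in both runs.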
# Assays:
# [1] = Her2 expression decrease, cell viability multiplex – SKBR3 breast tumor cells, AlphaScreen, ATP viability, primary screen (AID 461;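 active means Her2 level under about 52% in both replicate screens, with viability over 70% of control, limit read from the data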;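 on Her2 level: lower value means less Her2 protein in the cells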;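 on viability: percent of carrier control wells set as 100% viability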); conditions: SKBR3 Her2 protein level, 18-24 h, measured here: SKBR3 viability, ATP luminescence, at 10 µM
# [2] = biological target: Receptor tyrosine-protein kinase erbB-2 (Homo sapiens) (UniProt P04626); assay: as above; conditions: 18-24 h, at 10 µM, stronger effect = lower value
# [3] = reduced viability of SK-BR-3 breast cancer cells – cell-based, 24 h, human, pilot screen (AID 572;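 active means viability at or below 10% of carrier control in both of two separate runs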;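 further: compound exposure lasted between 18 and 24 h rather than exactly 24 h; 100% = carrier-treated control wells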); conditions: SK-BR-3 viability, CellTiter-Glo luminescence, at 10 µM, stronger effect = lower value
# [4] = HUVEC growth inhibition – cell-based, human, primary screen (AID 575;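 active means viability at or below 30% in both replicate assays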;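 further: 100% = median of untreated cell wells with 0.1% DMSO on each plate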); conditions: HUVEC proliferation, CellTiter-Glo luminescence, 72 h; at 10 µM; stronger effect = lower value
# [5] = H69AR cell proliferation blockers – human, duplicate replicates, primary screen (AID 580;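 active means viability at or under a set limit in both replicates, limit being median viability minus 3 SD, cut at about 48% in these data, passing the limit was not always enough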;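 further: 100% = mean luminescence of untreated wells and 0% = no signal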); conditions: H69AR lung tumor cells viability, ATP luminescence, 72 h; at 10 µM; stronger effect = lower value
# [6] = MRP1 drug-resistance reversers in H69AR cells – cell-based, doxorubicin co-treatment, pilot screen (AID 601;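 active means viability loss from added drug above about 55%, and viability with drug at most 40%, in both replicates, limit read from the data, passing the limit was not always enough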); conditions: CellTiter-Glo, 72 h, at 10 µM; for differential viability (reversal): stronger effect = higher value
# [7] = yeast transport mutant growth inhibition pilot in 384-well plates, post-Golgi transport modulator project (AID 636; in the data active means inhibition above about 31%); conditions: absorbance 615 nm, about 18 h, stronger effect = higher value
# [8] = growth suppression of yeast trafficking mutant, preliminary HTS, modulators of trafficking downstream of Golgi apparatus project, 1536-format plate, OD 615 nm (AID 637; in the data active means inhibition above about 30%); conditions: yeast transport mutant growth, absorbance 615 nm, 18 h; stronger effect = higher value
# [9] = S. cerevisiae growth inhibition in permissive medium (OD615), pilot counter-assay for S. cerevisiae lifespan shortening project, permissive growth control (AID 705;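 active means growth inhibition above 25% in both replicates, a cutoff set 3 SD above the mean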); conditions: OD615, 24 h, at 10 µM, stronger effect = higher value
# [10] = S. cerevisiae growth inhibition in restrictive medium, OD615, pilot screen, restrictive growth control, yeast lifespan reduction project (AID 706;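 active means growth inhibition above a set limit, 3 SD over mean compound inhibition, in both replicates, cut at about 43% in these data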;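 further: modified DeaD lifespan yeast strain shifted to restrictive glucose medium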); conditions: OD615, 48 h, at 10 µM, stronger effect = higher value
# [11] = doxorubicin toxicity protection in MRP-1 cells – H69AR cells, CellTiter-Glo, duplicate, MRP-1 activator project, pilot screen (AID 807;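 active means viability increase at or above a cutoff of the median across tested compounds plus 3 SD, cut at about 8.5% in these data, passing the limit was not always enough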;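 further: compound pretreatment 18-22 h then 72 h combined with doxorubicin; 0% = doxorubicin alone and 100% = vehicle without doxorubicin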); conditions: H69AR viability with doxorubicin, CellTiter-Glo luminescence; at 10 µM; stronger effect = higher value
# [12] = viability of HCT116 without oncogenic beta-catenin – human colon tumor cells, pilot screen (AID 823;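 active means cell viability at or below a set limit in both duplicate runs, the limit being the all-compound median minus 4 SD, cut at about 23% in these data, passing the limit was not always enough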;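 further: 0% = wells killed by 20 µM Hyamine and 100% = untreated DMSO cell wells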); conditions: HCT116 beta-catenin knockout viability, CellTiter-Glo, 60 h; at 10 µM; stronger effect = lower value
# [13] = viability of PTEN-null HCT116 cells – cell-based, HCT116 clonal line, CellTiter-Glo, pilot screen (AID 824;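 active means viability at or below 27.92% in each of two runs, the all-compound median minus 4 SD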;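 further: 0% = 20 µM Hyamine control and 100% = vehicle cell control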); conditions: HCT116 PTEN-deleted viability, 60 h, at 10 µM, stronger effect = lower value
# [14] = RAM pathway blockade in budding yeast – dse1pr::URA3 reporter, 5-FOA selection, pilot screen (AID 869);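 further: 0% = DMSO wells with no growth and 100% = 10 µM 1-NA-PP1 with full growth; RAM network block rescues cells from 5-FOA so hits raise OD615 growth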; conditions: S. cerevisiae dse1pr::URA3 5-FOA growth, OD615, 2 d; at 10 µM; stronger effect = higher value; strain carries analog-sensitive mutant Cbk1 kinase
# [15] = RAM signaling pathway blockade in yeast – S. cerevisiae, Pdr1DBD-CYC8 efflux-inhibited sensitized strain, primary screen (AID 1298;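 active means RAM network inhibition above 8.4% in each of two replicates, 3 SD over the compound average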;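 further: 0% = DMSO untreated cells without growth and 100% = 10 µM 1-NA-PP1 full growth; higher means more yeast growth rescued from 5-FOA killing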); conditions: S. cerevisiae cbk1-as DSE1-URA3 strain, 5-FOA growth OD615, 2 d; at 50 µM; stronger effect = higher value
# [16] = H69AR cells + 2 uM doxorubicin, measured here: viability with 2 uM doxorubicin, stronger effect = lower value
# [17] = H69AR cells, compound alone cytotoxicity
# Receptor tyrosine-protein kinase erbB-2 (Homo sapiens), sequence (P04626 whole entry, looked up): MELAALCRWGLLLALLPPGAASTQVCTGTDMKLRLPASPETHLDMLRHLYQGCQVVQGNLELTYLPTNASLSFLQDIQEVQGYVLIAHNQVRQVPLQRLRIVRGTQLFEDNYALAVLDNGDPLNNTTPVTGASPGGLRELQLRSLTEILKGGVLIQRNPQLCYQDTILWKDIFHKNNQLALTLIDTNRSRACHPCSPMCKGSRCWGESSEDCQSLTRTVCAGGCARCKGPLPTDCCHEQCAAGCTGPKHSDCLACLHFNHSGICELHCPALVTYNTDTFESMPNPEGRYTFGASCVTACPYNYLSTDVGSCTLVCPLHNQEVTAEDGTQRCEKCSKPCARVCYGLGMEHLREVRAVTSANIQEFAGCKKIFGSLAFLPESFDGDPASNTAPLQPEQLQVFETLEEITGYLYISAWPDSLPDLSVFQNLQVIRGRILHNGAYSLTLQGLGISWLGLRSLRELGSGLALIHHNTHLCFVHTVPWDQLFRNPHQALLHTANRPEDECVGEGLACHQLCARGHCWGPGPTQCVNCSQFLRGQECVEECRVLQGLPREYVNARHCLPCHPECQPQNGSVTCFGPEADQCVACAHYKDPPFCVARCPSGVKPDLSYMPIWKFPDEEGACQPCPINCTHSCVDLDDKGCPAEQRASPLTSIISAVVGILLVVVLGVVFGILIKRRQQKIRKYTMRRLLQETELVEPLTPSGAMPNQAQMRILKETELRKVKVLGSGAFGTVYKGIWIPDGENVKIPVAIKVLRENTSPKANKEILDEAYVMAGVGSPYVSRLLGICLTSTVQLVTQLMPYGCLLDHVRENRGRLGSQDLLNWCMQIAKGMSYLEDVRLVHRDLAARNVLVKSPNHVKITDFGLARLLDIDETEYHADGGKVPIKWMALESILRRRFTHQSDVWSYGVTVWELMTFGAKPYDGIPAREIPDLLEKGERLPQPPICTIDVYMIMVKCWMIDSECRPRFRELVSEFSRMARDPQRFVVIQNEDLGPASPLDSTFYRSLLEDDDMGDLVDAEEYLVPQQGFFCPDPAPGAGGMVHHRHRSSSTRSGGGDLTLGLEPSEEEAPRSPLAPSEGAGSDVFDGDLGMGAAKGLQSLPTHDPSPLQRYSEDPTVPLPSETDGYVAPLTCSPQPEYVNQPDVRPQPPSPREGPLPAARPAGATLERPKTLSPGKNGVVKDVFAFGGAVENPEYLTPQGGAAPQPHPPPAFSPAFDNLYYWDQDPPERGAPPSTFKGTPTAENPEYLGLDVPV
SMILES,viability [1],Her2 level [2],viability [3],viability [4],viability [5],differential viability (reversal) ([6]; H69AR cells + 2 uM doxorubicin),"viability [6, 16]","viability [6, 17]",inhibition [7],inhibition [8],growth inhibition [9],growth inhibition [10],viability increase [11],viability [12],viability [13],inhibition [14],RAM network inhibition [15]
Cn1c(=O)c2c(nc(SCCCC#N)n2Cc2c(F)cccc2Cl)n(C)c1=O,102%,108% (inactive),102% (inactive),91.8% (inactive),77.3% (inactive),61.3% (active),15.9%,77.3%,-1.33% (inactive),1.17% (inactive),-13.5% (inactive),5.36% (inactive),-4.16% (inactive),89.2% (inactive),86.1% (inactive),3.15% (inactive),4.98% (inactive)
COc1ccc(NC(=O)CSc2nc3c(c(=O)n2-c2ccc(F)cc2)SCC3)cc1,100%,102% (inactive),100% (inactive),81.3% (inactive),95.5% (inactive),3.3% (inactive),92.2%,95.5%,-6.27% (inactive),-1.15% (inactive),-8.95% (inactive),-14.3% (inactive),0.22% (inactive),94% (inactive),90.7% (inactive),-0.265% (inactive),3.09% (inactive)
Cc1cccnc1-n1c(CCN2C(=O)c3ccccc3C2=O)nc2ccccc2c1=O,89.5%,106% (inactive),89.5% (inactive),89.2% (inactive),95.1% (inactive),4.03% (inactive),91.1%,95.1%,1.28% (inactive),-10.3% (inactive),6.29% (inactive),-3.29% (inactive),-2.01% (inactive),102% (inactive),97.4% (inactive),0.525% (inactive),3.68% (inactive)
CCCC(=O)N1CC(=O)Nc2ccc(C)cc2C1c1ccc(F)cc1 (stereo not given),86%,101% (inactive),86% (inactive),79.9% (inactive),97.4% (inactive),20.3% (inactive),77.1%,97.4%,-2% (inactive),0.16% (inactive),-8.09% (inactive),-8.8% (inactive),-3.73% (inactive),82.2% (inactive),84.2% (inactive),1.42% (inactive),2.82% (inactive)
Cc1ccccc1OCc1nnc2n1CC(C)S2 (stereo not given),99%,95% (inactive),99% (inactive),88.6% (inactive),92.3% (inactive),1.37% (inactive),90.9%,92.3%,-4.27% (inactive),-2% (inactive),3.34% (inactive),16.6% (inactive),0.12% (inactive),97.8% (inactive),95.3% (inactive),0.795% (inactive),-0.06% (inactive)
CC(C)Cc1nnc(NS(=O)(=O)c2ccc(Cl)cc2)s1,91.5%,98% (inactive),91.5% (inactive),90.1% (inactive),90% (inactive),-4.72% (inactive),94.7%,90%,-4.53% (inactive),-0.5% (inactive),-22.6% (inactive),3.6% (inactive),2.68% (inactive),99.2% (inactive),96.7% (inactive),1.43% (inactive),4.53% (inactive)
COC(=O)c1ccc(NC(=O)CN2CCCC2)cc1,107%,97.5% (inactive),107% (inactive),104% (inactive),99.9% (inactive),0.64% (inactive),99.2%,99.9%,-2% (inactive),-1.13% (inactive),-4.15% (inactive),-3.12% (inactive),-0.69% (inactive),98% (inactive),102% (inactive),0.115% (inactive),0.47% (inactive)
O=C1c2ccccc2C(Nc2ccc(F)cc2F)N1CCN1CCOCC1 (stereo not given),83%,83% (inactive),83% (inactive),87.8% (inactive),78.2% (inactive),-3.69% (inactive),81.9%,78.2%,-5.73% (inactive),3.17% (inactive),0.235% (inactive),-1.68% (inactive),-1.58% (inactive),98.8% (inactive),104% (inactive),1.3% (inactive),0.93% (inactive)
Cc1ccc(CSc2nc3c(c(=O)[nH]2)CCC3)cc1,86.5%,91.5% (inactive),86.5% (inactive),79.7% (inactive),93.1% (inactive),17.8% (inactive),75.2%,93.1%,-0.13% (inactive),2.67% (inactive),-9.96% (inactive),-26.7% (inactive),-0.74% (inactive),105% (inactive),92.9% (inactive),3% (inactive),3.47% (inactive)
CS(=O)(=O)Nc1ccccc1C(=O)O,102%,80.5% (inactive),102% (inactive),91.5% (inactive),98.8% (inactive),2.55% (inactive),96.3%,98.8%,-2.34% (inactive),-5.17% (inactive),-7.19% (inactive),-1.03% (inactive),-1.2% (inactive),94.9% (inactive),97.6% (inactive),0.72% (inactive),2.56% (inactive)
